Laboratory results: the supplement of paper PMC8728848
About 410 targets per protein were measured; listed, in parts, are those with the strongest signals and a random draw of the rest.

Columns and labels:
Test in all cases: glycan array binding signal (z-score within array); higher = stronger binding
Conditions in all cases: glycan notation: IUPAC condensed, linker removed; mutation: D229G
[1] = target: Gal(b1-4)GlcNAc(b1-3)Gal(b1-4)[Fuc(a1-3)]GlcNAc(b1-3)Gal(b1-4)[Fuc(a1-3)]GlcNAc
Method in brief: (§1)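 Arrays were curated from the Consortium for Functional Glycomics database, 3228 in total, and kept only where the protein sequence was available. Binding is expressed as a within-array Z-score. This score was averaged across arrays of the same protein sequence at different concentrations or buffers and across linkers, and negative values can be read as non-binding.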

[2] = target: Gal(b1-4)GlcNAc(b1-3)[Gal(b1-4)GlcNAc(b1-6)]Gal(b1-4)GlcNAc
Method in brief: as §1

[3] = target: Gal3S(b1-3)GalNAc
Method in brief: as §1

[4] = target: Gal3S(b1-4)[Fuc(a1-3)]Glc6S
Method in brief: as §1

[5] = target: Gal3S6S(b1-4)GlcNAc
Method in brief: as §1

[6] = target: Gal4S6S(b1-4)GlcNAc
Method in brief: as §1

[7] = target: Gal6S(b1-4)GlcNAc6S
Method in brief: as §1

[8] = target: GalNAc(a1-3)GalNAc
Method in brief: as §1

[9] = target: GalNAc(b1-4)Gal(b1-4)Glc
Method in brief: as §1

[10] = target: GalNAc(b1-4)GlcNAc(b1-2)Man(a1-3)[GalNAc(b1-4)GlcNAc(b1-2)Man(a1-6)]Man(b1-4)GlcNAc(b1-4)GlcNAc
Method in brief: as §1

[11] = target: GalNAc(b1-6)GalNAc
Method in brief: as §1

[12] = target: GlcNAc(a1-3)Gal(b1-4)GlcNAc
Method in brief: as §1

[13] = target: GlcNAc(a1-4)Gal(b1-4)GlcNAc(b1-3)Gal(b1-4)GlcNAc
Method in brief: as §1

[14] = target: GlcNAc(a1-4)Gal(b1-4)GlcNAc(b1-3)Gal(b1-4)GlcNAc(b1-3)Gal(b1-4)GlcNAc
Method in brief: as §1

[15] = target: GlcNAc(b1-3)Gal(b1-4)GlcNAc(b1-3)Gal(b1-4)GlcNAc(b1-3)Gal(b1-4)GlcNAc(b1-3)Gal(b1-4)GlcNAc(b1-2)Man(a1-3)[GlcNAc(b1-3)Gal(b1-4)GlcNAc(b1-3)Gal(b1-4)GlcNAc(b1-3)Gal(b1-4)GlcNAc(b1-3)Gal(b1-4)GlcNAc(b1-2)Man(a1-6)]Man(b1-4)GlcNAc(b1-4)[Fuc(a1-6)]GlcNAc
Method in brief: as §1

[16] = target: GlcNAc(b1-3)Gal(b1-4)GlcNAc(b1-3)Gal(b1-4)GlcNAc(b1-3)Gal(b1-4)GlcNAc(b1-3)Gal(b1-4)GlcNAc(b1-2)[GlcNAc(b1-3)Gal(b1-4)GlcNAc(b1-3)Gal(b1-4)GlcNAc(b1-3)Gal(b1-4)GlcNAc(b1-3)Gal(b1-4)GlcNAc(b1-6)]Man(a1-6)[GlcNAc(b1-3)Gal(b1-4)GlcNAc(b1-3)Gal(b1-4)GlcNAc(b1-3)Gal(b1-4)GlcNAc(b1-3)Gal(b1-4)GlcNAc(b1-2)Man(a1-3)]Man(b1-4)GlcNAc(b1-4)[Fuc(a1-6)]GlcNAc
Method in brief: as §1

[17] = target: GlcNAc(b1-3)Man
Method in brief: as §1

[18] = target: GlcNAc(b1-4)GlcNAc(b1-4)GlcNAc
Method in brief: as §1

[19] = target: Man(a1-3)[Man(a1-6)]Man(a1-6)[Man(a1-2)Man(a1-3)]Man(b1-4)GlcNAc(b1-4)GlcNAc
Method in brief: as §1

[20] = target: Man(a1-3)[Man(a1-6)]Man(b1-4)GlcNAc(b1-4)[Fuc(a1-6)]GlcNAc
Method in brief: as §1

[21] = target: Neu5Ac(a2-3)Gal(b1-3)GlcNAc6S
Method in brief: as §1

[22] = target: Neu5Ac(a2-3)Gal(b1-3)]Neu5Ac(a2-3)Gal(b1-4)]GlcNAc
Method in brief: as §1

[23] = target: Neu5Ac(a2-3)Gal(b1-4)GlcNAc(b1-6)[Gal(b1-3)]GalNAc
Method in brief: as §1

[24] = target: Neu5Ac(a2-6)Gal
Method in brief: as §1

[25] = target: Neu5Ac(a2-6)Gal(b1-4)GlcNAc(b1-2)Man
Method in brief: as §1

[26] = target: Neu5Ac(a2-6)Gal(b1-4)GlcNAc(b1-3)Gal(b1-4)GlcNAc(b1-3)[Neu5Ac(a2-6)Gal(b1-4)GlcNAc(b1-3)Gal(b1-4)GlcNAc(b1-6)]GalNAc
Method in brief: as §1

[27] = target: Neu5Ac(a2-6)Gal(b1-4)GlcNAc(b1-3)Gal(b1-4)[Fuc(a1-3)]GlcNAc(b1-3)Gal(b1-4)[Fuc(a1-3)]GlcNAc
Method in brief: as §1

[28] = target: Neu5Ac(a2-6)GalNAc(b1-4)GlcNAc6S
Method in brief: as §1

[29] = target: Neu5Ac(a2-8)Neu5Ac(a2-3)Gal(b1-3)GalNAc(b1-4)[Neu5Ac(a2-3)]Gal(b1-4)Glc
Method in brief: as §1

[30] = target: Neu5Ac(a2-8)Neu5Ac(a2-3)[Gal(b1-3)GalNAc(b1-4)]Gal(b1-4)Glc
Method in brief: as §1

[31] = target: Neu5Ac(a2-8)Neu5Ac(a2-8)Neu5Ac(a2-3)[GalNAc(b1-4)]Gal(b1-4)Glc
Method in brief: as §1

[32] = target: Neu5Gc(a2-6)GalNAc
Method in brief: as §1

B1: Epa1-NP-mutant-D229G (Candida glabrata), Q6VBJ0 (protein)
chain: MILNPALFLNKCVCIYTTLILLLLTNGGYATSSNDISLASKDPTTFPLGCSPDITTPKKGLSMELYSYDFRKKGSYPCWDAAYLDPNYPRTGYKSHRLLAKVDGVTGNINFYYHATKGCTPQLGHLPASYNYPKPLTMTNFTMLLYGYFRPKVTGFHTFTISADDLLFVNFGAGNAFDCCRRDSSADHFGNYQAYAIWGSKTAKDELTVHLDAGVYYPIRLFYNNREYGGALSFTFKTESNENTVSDFSEYFFSLDDTEEGCPGLISYDSSCASVKTSKIIGIDYHTETPNENLVPITKTIYHLGIPCTGTTTTPLCGSGFYDPLANKCVTINTSSTSSVTKTTSHTTSKEVSFHSSISSQKTLIPKSIPSPYGPIKSQSIPTEMETSSEISSSEYAFSDVISTPSHSPYTKKHSSLNSSSYTSTVIHSLTSYSISQGIFSTSLSEQNITSKSSTDKFSTATSMSNNITQSSIIISQFSTNNENYTTTSMHTSSDKISTETLNNSISTTTSILFSNSSTILKNNTTIISSDKDTHYHPVNPTIVCSTNKTEIICASITQPSISNSNNHWSSSVLKFNSTTVRSTLPSSAGSNETSINVPFSSSTESNTSTSSTSTSNSKMVRSTLPSSAGSNETSISVPFSSSTESNTSTSSTSTSNSKMVRSTLPSSAGSNETSINVPFSSSTESNTSTSSTSTSNSKTVRSTPFSSAGIIMTSLSQRNNKSASSYASSNSKCYNTADSCRKVHSTPSYLLTSSYTSEGVDYDCSLVSTKLKINDTNCVNNKHTTKSCLKTSVTTTIPTLEIKTARKSSSNTIGLHSYPTSSPNKSISSAPIIGYISSFKTIKTASPSYQTSDLTTITTITSLNNPGSTAVENTHESNDKSRKTSSNDISSKHSVIKETKDAVESSNKSHQTNTLKCSSIIIASSSHNSYESLGGTTLTLTLSKVYSPQNNDTLPFLEISEVNPSRTVLPESSKMMQYLTSTEERNKTARNTIATNIVSISTFHFEGEGNAIRMGYTQLLLMLIGIIVMNIGT
glycan array binding signal (z-score) [1]: -0.579 | glycan array binding signal (z-score) [2]: 0.003 | glycan array binding signal (z-score) [3]: -0.232 | glycan array binding signal (z-score) [4]: 1.6 | glycan array binding signal (z-score) [5]: 2.68 | glycan array binding signal (z-score) [6]: 1.06 | glycan array binding signal (z-score) [7]: 10.9 | glycan array binding signal (z-score) [8]: 0.722 | glycan array binding signal (z-score) [9]: 0.754 | glycan array binding signal (z-score) [10]: 1.11 | glycan array binding signal (z-score) [11]: 0.649 | glycan array binding signal (z-score) [12]: -0.409 | glycan array binding signal (z-score) [13]: 0.024 | glycan array binding signal (z-score) [14]: -0.64 | glycan array binding signal (z-score) [15]: 0.489 | glycan array binding signal (z-score) [16]: 0.337 | glycan array binding signal (z-score) [17]: -0.859 | glycan array binding signal (z-score) [18]: 0.36 | glycan array binding signal (z-score) [19]: 0.04 | glycan array binding signal (z-score) [20]: -0.736 | glycan array binding signal (z-score) [21]: -0.064 | glycan array binding signal (z-score) [22]: 0.197 | glycan array binding signal (z-score) [23]: 0.933 | glycan array binding signal (z-score) [24]: 0.425 | glycan array binding signal (z-score) [25]: 0.054 | glycan array binding signal (z-score) [26]: 3.67 | glycan array binding signal (z-score) [27]: 1.65 | glycan array binding signal (z-score) [28]: 0.733 | glycan array binding signal (z-score) [29]: -0.032 | glycan array binding signal (z-score) [30]: 0.215 | glycan array binding signal (z-score) [31]: -0.436 | glycan array binding signal (z-score) [32]: -0.701
